Laboratory results from the supplement of paper PMC10981050.
“And” between values parts separate entries of the source, which are not always exact repeats. Equal entries are not always repeated. Structures can show the parent of a compound that is named as a salt.

Assays:
Experiment in all cases: cell viability relative to vehicle control; higher = less cytotoxic
Settings in all cases: 10 µM
[1] = system: K562
How it was run: (§1)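 Mutant clones made by CRISPR editing and their isogenic wild-type counterparts, from four leukaemia lines, were exposed to a single 10 µM dose of each library compound for 48 h. The supernatant was then removed and CellTiter-Glo luminescence was read. Viability was reported as percent of the on-plate vehicle control.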

[2] = system: MARIMO
How it was run: as §1

[3] = system: MOLM14
How it was run: as §1

[4] = system: OCI-AML2
How it was run: as §1

Compound	cell viability ([1]; SRSF2 genotype: SRSF2 P95H/wt)	cell viability ([1]; SRSF2 genotype: SRSF2 wt/wt)	cell viability ([2]; SRSF2 genotype: SRSF2 P95H/wt)	cell viability ([2]; SRSF2 genotype: SRSF2 wt/wt)	cell viability ([3]; SRSF2 genotype: SRSF2 P95H/wt)	cell viability ([3]; SRSF2 genotype: SRSF2 wt/wt)	cell viability ([4]; SRSF2 genotype: P95H/wt)	cell viability ([4]; SRSF2 genotype: wt/wt)
COc1ccc(C(=O)C2CCN(CC(=O)N(Cc3nc4c(c(=O)[nH]3)COCC4)CC3CC3)CC2)cc1	110% and 104%	102%	108%	110%	109%	102%	98.8%	109%
O=C1C(=O)c2ccccc2C(O)=C1C1CCC(c2ccc(Cl)cc2)CC1 (stereo not drawn) [Atovaquone (Atavaquone)]	87.9% and 81.8%	79.7%	87.9%	95.8%	84.7%	88.7%	84.8%	90.1%
CN(C)CCC=C1c2ccccc2C(C)(C)c2ccccc21 [Melitracen hydrochloride]	68.2% and 69.9%	82.3%	62.9%	69.7%	63.8%	77.6%	61.3%	65.3%
COc1cc2c(cc1OC)[C@@H]1Cc3ccc(OC)c(OC)c3CN1CC2 [Rotundine]	87.8% and 98.4%	101%	98.2%	91.1%	94%	95.2%	95.1%	90.4%
COc1ccccc1N1CCN(CC(O)COc2cccc3ccccc23)CC1 (stereo not drawn) [Naftopidil (Flivas)]	74.1% and 86.9%	79.5%	66.2%	71.5%	64.1%	72.3%	83.5%	84.6%
CNc1nc(Nc2cnn(C3CCN(C4COC4)CC3F)c2Cl)ncc1C(F)(F)F (stereo not drawn)	89.6% and 89%	91.7%	76.2%	80.1%	38.2%	36.4%	46.3%	47.6%
C#C[C@]1(O)CC[C@H]2[C@@H]3CCC4=CC(=O)CC[C@@H]4[C@H]3C(=C)C[C@@]21CC [Etonogestrel]	82.9% and 75.4%	80.4%	78.6%	88.8%	84.9%	89.9%	88%	88.3%
COC(=O)c1ccc(O)c(O)c1 [Methyl protocatechuate]	105%	105%	90.5%	101%	101%	109%	117%	97.9%
N#CN=C(NCCCCCCOc1ccc(Cl)cc1)Nc1ccncc1	26.1% and 17.5%	25.9%	16.8%	26.9%	6.24%	1.39%	6.42%	6.39%
NC(=O)c1ccc(-c2nc(-c3ccc4c(c3)OCCO4)c(-c3ccccn3)[nH]2)cc1	102% and 103%	92.9%	98.5%	103%	97.5%	97.6%	99.6%	96.8%
CNC(=O)c1cc(Oc2ccc(NC(=O)Nc3ccc(Cl)c(C(F)(F)F)c3)c(F)c2)ccn1 [Regorafenib (BAY 73-4506)]	17.6% and 21.9%	14.9%	29.2%	28%	16.6%	13.1%	23.1%	22.8%
CC(=O)OC(CC(C)C1=C2CC(O)C3C4(C)CCC(=O)C(C)(C)C4CCC3(C)C2(C)CC1)C1OC1(C)C (stereo not drawn) [Alisol B Acetate]	81.3% and 84.2%	87.8%	68.4%	55.6%	72.8%	87.8%	64.1%	68.6%
Cc1ccc2oc(=O)ccc2c1 [6-Methylcoumarin]	99.5% and 87.8%	91.3%	97.3%	98.6%	95%	101%	91.1%	107%
COC(=O)Nc1nc2cc(Sc3ccccc3)ccc2[nH]1 [Fenbendazole (Panacur)]	17.8% and 31.8%	32.8%	27.3%	10.4%	9.32%	4.51%	9.8%	12.7%
CC1=CC(=O)CC(C)(C)C1(O)/C=C/C(C)=C\C(=O)O (stereo not drawn) [Abscisic Acid (Dormin)]	102% and 99.2%	98.1%	101%	110%	104%	101%	105%	102%
CC(C)CCN1c2nc(Nc3cc(F)c(O)c(F)c3)ncc2N(C)C(=O)C1C (stereo not drawn)	49.8% and 63.1%	64.1%	33.9%	35.3%	11.4%	4.4%	16.2%	20.7%
COc1ccc(Cl)cc1NC(=O)Nc1cc(C)nc2ccccc12	81.3% and 91.2%	87%	98.8%	99.1%	87.6%	90.1%	82.7%	74.1%
NC(=O)[C@@H]1CC[C@@H]2CN1C(=O)N2OS(=O)(=O)O [Avibactam sodium]	102% and 116%	112%	110%	106%	108%	111%	102%	101%
COc1ccc(-c2cc(=O)c3c(O)c(OC)c(O)c(OC)c3o2)cc1 [Lysionotin]	104% and 98%	98.9%	97.9%	114%	64%	76.8%	74.8%	83%
C[C@H](NC(=O)/C(C#N)=C/c1cccc(Br)n1)c1ccccc1	25.6% and 17.4%	20.6%	11.2%	7.31%	2.5%	0.75%	10.2%	7.71%
COc1cc(C)c2c(=O)c(-c3ccccc3)coc2c1 [5-Methyl-7-methoxyisoflavone]	101% and 95.6%	92.2%	85.2%	90.2%	97.1%	92.6%	93.4%	88.4%

Compound	cell viability ([1]; SRSF2 genotype: SRSF2 P95H/wt)	cell viability ([1]; SRSF2 genotype: SRSF2 wt/wt)	cell viability ([2]; SRSF2 genotype: SRSF2 P95H/wt)	cell viability ([2]; SRSF2 genotype: SRSF2 wt/wt)	cell viability ([3]; SRSF2 genotype: SRSF2 P95H/wt)	cell viability ([3]; SRSF2 genotype: SRSF2 wt/wt)	cell viability ([4]; SRSF2 genotype: P95H/wt)	cell viability ([4]; SRSF2 genotype: wt/wt)
CCn1cc(NC(=S)Nc2cc(Cl)ccc2OC)c(C(N)=O)n1	92% and 90.5%	89.8%	99.1%	99.4%	96.9%	95%	95.2%	92.5%
CN1CCN(c2ccc3nc(-c4c(N)c5c(F)cccc5[nH]c4=O)[nH]c3c2)CC1 [Dovitinib (TKI258) Lactate]	5.06% and 10.2%	8.08%	9.85%	12%	0.28%	0.3%	0.28%	0.65%
C=C1C2CCC3C2C(C)(C)CCCC13C (single isomer, unassigned; (+)) [(+)-Longifolene]	105% and 104%	110%	96.6%	107%	103%	106%	103%	115%
CC1Cc2ccccc2N1NC(=O)c1ccc(Cl)c(S(N)(=O)=O)c1 (stereo not drawn) [Indapamide (Lozol)]	108% and 105%	103%	106%	105%	106%	106%	114%	104%
COc1ccc(/C=C/c2cc(O)cc(O[C@@H]3O[C@H](CO)[C@@H](O)[C@H](O)[C@H]3O)c2)cc1O [Rhapontin]	86.2% and 86.1%	92.3%	85.4%	99.8%	90.7%	99.3%	89.1%	95.5%
COc1ccc(CC(C)NCC(O)c2ccc(O)c(NC=O)c2)cc1 (stereo not drawn) [Formoterol hemifumarate]	97.2% and 93.9%	91.5%	89.5%	98.5%	86.6%	85.8%	106%	101%
CC(=O)OCC1=C[C@@H]2OC(=O)C3=CO[C@@H](O[C@@H]4O[C@H](CO)[C@@H](O)[C@H](O)[C@H]4O)[C@H]1[C@@H]32 [Asperulosid]	83.4% and 85.5%	85.5%	85.2%	94.3%	85%	88%	88.5%	113%
CCc1cc(C(N)=S)ccn1 [Ethionamide]	97.4% and 93.4%	91.2%	97%	98.1%	106%	100%	94.3%	97.7%
CCCCCC(=O)O[C@]1(C(C)=O)CC[C@H]2[C@@H]3CCC4=CC(=O)CC[C@]4(C)[C@H]3CC[C@@]21C [Hydroxyprogesterone caproate]	40.1% and 34.4%	39.2%	29.2%	24.9%	38.5%	21%	28.8%	23.7%
O=C1CN(/N=C/c2ccc(-c3ccc([N+](=O)[O-])cc3)o2)C(=O)N1 [Dantrolene sodium hemiheptahydrate]	93.8% and 97.3%	104%	96.4%	104%	100%	101%	100%	94.3%
CCCCCCC=CCCCCCCCc1cccc(O)c1C(=O)O [Ginkgolic Acid]	103% and 101%	104%	108%	110%	109%	107%	100%	106%
N=C(NCCCCCCNC(=N)NC(=N)Nc1ccc(Cl)cc1)NC(=N)Nc1ccc(Cl)cc1 [Chlorhexidine]	14.9% and 12%	23%	39.3%	34.6%	5.12%	4.9%	2.08%	6.07%
CC(=O)N1C[C@H](O)C[C@H]1C(=O)O [Oxaceprol]	101% and 93.4%	99.3%	104%	109%	96.1%	102%	94.3%	106%
CNC(=O)c1cnn(-c2nc(N)c3ncn([C@@H]4O[C@H](CO)[C@@H](O)[C@H]4O)c3n2)c1 [Regadenoson]	106% and 105%	104%	102%	103%	103%	103%	104%	119%
COc1cc2c(cc1OC)-c1cc3ccc(OC)c(OC)c3c[n+]1CC2 [Palmatine chloride]	82.8% and 81.3%	75.1%	81%	93%	82.6%	86%	81.9%	80.9%
CC1(C)CC[C@]2(C)CC[C@]3(C)C(=CC[C@@H]4[C@@]5(C)CC[C@@H](O)[C@](C)(C(=O)O)[C@@H]5CC[C@]43C)[C@@H]2C1	97.6% and 95.5%	97.8%	97.8%	108%	102%	103%	94.4%	96.1%
CCOC(=O)c1ccc(NC2CCCCC2)c(N)c1 [Ferrostatin-1 (Fer-1)]	98.7% and 94.8%	88.4%	90.6%	106%	104%	102%	94.3%	90.4%
CN1CCN(Cc2ccc(Nc3ncc(Cl)c(Nc4ccccc4S(=O)(=O)N(C)C)n3)cc2)CC1	42.8% and 43%	47.6%	30.3%	4.7%	11.3%	0.64%	2.24%	10.3%
CC(C)(C)S(=O)(=O)c1ccc2nccc(Nc3n[nH]c4ccc(F)cc34)c2c1	91.4% and 95.8%	98.8%	92.8%	99.5%	88%	95.6%	88.9%	86.2%
CCOC(=O)CC(=O)N1CCSC1COc1ccccc1OC (stereo not drawn) [Moguisteine]	99.2% and 102%	97.3%	98.3%	108%	100%	105%	105%	92%
